Results as given in the supplement of paper PMC4723716.

Tested on: Plasmodium falciparum NF54 gametocytes
Test: viability index relative to DMSO control (fraction); higher = less gametocyte killing
Conditions: 12.5 µM, incubation time: 72 h
Outline: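 In 384-well plates, compound at 12.5 µM was incubated for 72 hr at 37°C under low oxygen with P. falciparum NF54 gametocytes of each stage (I–V) at 0.50% gametocytemia and 1.25% hematocrit in 40 µl of serum-containing medium. Staining used 5 µl of 5 µM MitoTracker Red CMXRos for 20 min, then 5 µl was moved into 40 µl of 500 nM dye in serum-free medium and imaged after 30 min. Dividing the gametocyte particle count by the plate mean of solvent-only wells gave the viability index.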

[1] = gametocyte stage: Stage I viability index
[2] = gametocyte stage: Stage II viability index
[3] = gametocyte stage: Stage III viability index
[4] = gametocyte stage: Stage IV viability index
[5] = gametocyte stage: Stage V viability index

Structure (SMILES)	viability index [1]	viability index [2]	viability index [3]	viability index [4]	viability index [5]
CCN(CC)CCNc1ccnc2cc(Cl)ccc12	0.0376	0.295	0.789	0.726	0.626
Cc1sc2ncnc(Sc3nc4ccccc4[nH]3)c2c1C	0.0276	0.0135	0.0354	0.0821	0.0659
COCCn1c(C)nc2ccccc2c1=O	0.825	0.879	0.733	0.711	0.418
Cc1ccc(CN2CCC(C(=O)Nc3ccc(-c4cc5ccccc5[nH]4)cc3)CC2)o1	0.00663	0.313	0.43	0.422	0.396
Cc1ccc(OCCCCCCNCCO)c(C)c1	1.13	1.04	1.05	0.934	0.909
Nc1nc(Nc2cccc(F)c2)nc2ccccc12	0.0673	0.534	0.725	0.82	0.844
CN1CCN(c2ncnc3c2[nH]c2ccc(Cl)cc23)CC1	0.263	0.577	0.92	1.04	0.935
Cc1ccc(Nc2nc(NCCO)c3ccccc3n2)cc1C	0.0641	0.32	0.584	0.796	0.659
COc1ccc(C)c2sc(N(Cc3cccnc3)C(=O)c3ccc(C#N)cc3)nc12	0.441	0.704	0.95	0.794	1.01
CCCCN(CCCC)S(=O)(=O)c1ccc(NC(=O)c2ccco2)cc1	0.943	0.963	0.951	0.842	0.831
CCOC(=O)c1c(C)n(-c2ccc(Cl)cc2)c2ccc(OC(=O)C=Cc3ccccc3)cc12	0.708	0.792	1.01	0.964	0.978
Oc1c2c(nc3cc(-c4ccccc4)nn13)CCCC2	1.07	0.786	1.07	0.878	0.879
CC(C)(C)c1ccc(O)c(CNC2CCCCC2)c1	0.256	0.329	0.482	0.571	0.462
COc1cccc(C=Cc2nc(=O)c3ccccc3o2)c1OC	0.751	0.717	0.809	0.948	0.967
COc1ccc(Nc2nc(NCc3ccccc3)c3ccccc3n2)cc1	0.0331	0.107	0.562	0.593	0.286
COC(=O)c1ccc(Cl)c2c1C1C=CCC1C(c1cccc3ccccc13)N2 (stereo not given)	0.825	0.795	1.14	0.962	0.883
COc1ccc(-c2c(C)nn3c(N)c(C#N)cnc23)cc1OC	0.0343	0.00676	0.0325	0.0942	0.0769
CCCC(c1nnnn1C1CCCCC1)N1CCN(C(=O)c2ccco2)CC1 (stereo not given)	1.04	0.976	1.01	1.02	1.16
CCN(CC)CCn1c(=N)n(CC(O)c2ccc(Cl)c(Cl)c2)c2ccccc21 (stereo not given)	0.00552	0.057	0.0608	0.0851	0.121
Cn1c(=O)c2cc(C(=O)NCCCN3CCCCCC3)sc2c2ccccc21	1.01	0.857	0.926	0.957	0.725

Structure (SMILES)	viability index [1]	viability index [2]	viability index [3]	viability index [4]	viability index [5]
OC1CCCCC1C1(NC(=S)Nc2ccccc2)CCCCC1 (stereo not given)	0.24	0.184	0.0868	0.108	0.247
COc1ccc(-c2cc(=O)oc3c4c(ccc23)OCN(Cc2ccc(F)cc2)C4)cc1	0.0192	0.0833	0.406	0.516	0.545
COc1ccc2nc(C)cc(Nc3cccc(O)c3)c2c1	0.105	0.564	0.896	0.991	1.1
CC1CN(C(=O)c2sc3ccccc3c2Cl)CC(C)O1 (stereo not given)	0.768	0.756	0.97	0.912	0.989
OC(CNCC1CCCO1)Cn1c2ccc(Cl)cc2c2cc(Cl)ccc21 (stereo not given)	0.0685	0.0647	0.468	0.65	0.56
Oc1ccccc1CN1CCC2(CCCN(Cc3ccccc3F)C2)C1 (stereo not given)	0.0166	0.161	0.509	0.657	1.07
CNCCCNc1ccnc2cc(Cl)ccc12	0.0398	0.291	0.704	0.875	0.747
O=C(NCC(c1ccsc1)N1CCCCCC1)c1ccc(C(F)(F)F)cc1 (stereo not given)	0.653	0.881	0.843	0.9	0.725
O=C(NC1CCN(Cc2ccccc2)CC1)c1cc(C(=O)NC2CCN(Cc3ccccc3)CC2)cc(C(=O)NC2CCN(Cc3ccccc3)CC2)c1	0.0629	0.0649	0.0393	0.0475	0.013
CCOC(=O)c1cn(CC)c2cc(N3CCCCC3)c(F)cc2c1=O	0.592	0.9	0.81	0.769	0.791
COCCNC(=O)c1ccc(OC2CCN(Cc3ccc(F)c(F)c3)CC2)c(Cl)c1	0.672	0.812	1.07	0.979	0.901
CC1=C(CC(=O)c2cccc([N+](=O)[O-])c2)C(=O)c2ccccc2C1=O	0.00612	0.00167	0.0706	0.196	0.234
CCCCc1c(C)nc2c(OC)cccc2c1O	1.07	0.942	1.03	0.954	1.1
CN(C)c1ccc(C(O)(c2ccc(N(C)C)cc2)c2ccc(N(C)C)cc2)cc1	0.157	0.0203	0.0948	0.0608	0.11
COc1ccc(C2=C(c3ccc(OC)cc3)C3(c4ccccc4)C(=O)C2(c2ccccc2)C2C(=O)N(c4ccc(C)cc4)C(=O)C23)cc1 (stereo not given)	0.682	0.679	0.949	1.02	0.967
O=C(Nc1ccsc1C(=O)NC1CCCCC1)c1ccc(F)cc1	0.93	0.729	0.965	0.933	0.945
CC1(c2ccccc2)Nc2ccccc2-c2nc3ccccc3n21 (stereo not given)	0.183	0.109	0.298	0.498	0.0659
Cc1cccc(Nc2nc(N)c3ccccc3n2)c1	0.0785	0.635	0.948	0.854	0.692
Cc1c(C)n(Cc2ccc(F)cc2)c2ccc(C(=O)NCc3ccco3)cc12	0.478	0.756	0.932	0.827	1
COc1cccc(NC(=O)Cn2c(C)c(C#N)c3ccccc32)c1	0.0586	0.129	0.252	0.605	0.363

Structure (SMILES)	viability index [1]	viability index [2]	viability index [3]	viability index [4]	viability index [5]
N#Cc1nc(Cc2cccc3ccccc23)oc1N1CCN(C(c2ccccc2)c2ccccc2)CC1	1.12	0.93	1.23	0.968	1.16
O=c1cc(NC2CCN(CCCc3ccccc3)CC2)c2cc(Cl)ccc2o1	0.028	0.408	0.815	0.848	0.675
CCOc1ccc2c(c1)CN(Cc1ccc(Cl)cc1)CO2	0.0612	0.129	0.452	0.592	0.468
O=C1c2ccccc2-c2nnc(-c3ccc(Br)cc3)cc21	0.844	0.875	0.783	0.873	0.87
Nc1ccc(-c2nc3cc(Cc4ccc5[nH]c(-c6ccc(N)cc6)nc5c4)ccc3[nH]2)cc1	0.0227	0.00833	0.0204	0.0127	0
O=C(NC1CCN(Cc2ccccc2)CC1)c1cc(-c2cccnc2)nc2ccc(Cl)cc12	0.53	0.609	0.989	1.18	0.725
COc1ccc(C(=O)NC(c2ccccc2Cl)c2cc(Cl)c3cccnc3c2O)cc1 (stereo not given)	0.11	0.0824	0.167	0.241	0.221
COc1ccc2c(=O)cc(C(Cl)(Cl)Cl)oc2c1	0.0166	0.146	0.512	0.623	0.56
CCC(O)c1ccc(Br)cc1NC(=O)c1cccc(Cl)c1 (stereo not given)	0.0243	0.196	0.598	0.729	0.582
Cc1ccc(C(=O)c2oc3ccc4c(C)cc(=O)oc4c3c2C)cc1	1.1	0.932	0.905	1.04	1.08
O=C(Nc1ccc(Br)cc1)Nc1cccc(Cl)c1	0.341	0.542	0.816	0.936	0.451
CC(NCc1ccccc1)c1cc(Cl)ccc1O (stereo not given)	0.0221	0.121	0.44	0.574	0.923
c1ccc(C2=Nc3ccccc3N=C(c3ccccc3)c3ccccc32)cc1	0.0839	0.0541	0.0543	0.123	0.0909
COc1cc(-c2nc(-c3ccccc3)c(-c3ccccc3)[nH]2)cc(OC)c1O	0.0446	0.247	0.358	0.532	0.221
OC1=C2C(=Nc3ccccc3SC2c2ccc(Br)cc2)c2ccccc21 (stereo not given)	0.755	0.751	1.04	0.801	0.857
Cc1ccc2c(C)nc(Nc3nc(C)cc(-c4ccccc4)n3)nc2c1	0.169	0.3	0.318	0.231	0.0519
Oc1c2c(nc3ccccc13)CCCC2	0.828	0.959	0.985	0.87	0.961
FC(F)(F)c1cccc(Nc2nc(-c3ccccc3)nc3ncccc23)c1	1.17	1.08	1.33	1.09	1.15
Cc1sc(NC(=O)c2ccccc2)c(C(c2cccs2)N2CCN(c3ccccc3)CC2)c1C (stereo not given)	1	0.74	0.905	0.753	0.545
O=C(Nc1ccc(CN2CCOCC2)cc1)c1ccc(-c2ccc(Br)cc2)o1	0.141	0.543	0.926	0.787	1.16
